Source: PubChem
DT40 TDP1 no CPT = qHTS for Inhibitors of human tyrosyl-DNA phosphodiesterase 1 (TDP1): qHTS in cells in absence of CPT | DT40 Tdp1-/- hTDP1 cells, no CPT, ATP luminescence, 48 h | Potency, µM (doses to about 46.2 µM), for inactives: at the top dose activity change, negative = growth inhibition, usual class: inhibitors | hit rate 15% among 420,000; also: potency is read from the fitted curve at half-maximal effect; % is scaled to controls: 0 for no effect and ±100 for the full control effect; nearly all actives have a fitted effect of over 55% in size
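Cells were dispensed at 400 per well, compounds added by pin tool, plates incubated ≥48 hr at 37 °C, then CellTiter-Glo added for 30 min at room temperature before luminescence reading. Line: DT40 Tdp1-/- complemented with hTDP1; camptothecin omitted.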
DT40 TDP1 CPT = growth inhibition of DT40 Tdp1-/-;hTDP1 cells with camptothecin (screen for TDP1 inhibitors); Potency, µM (top dose mostly 46.2 µM), for inactives: at the highest dose activity change, negative = growth inhibition, most hits filed as inhibitors; hit rate 12% among 420,000; AID 686979; chicken DT40 Tdp1-/-;hTDP1 cells + 20 nM CPT, ATP luminescence, 48 h; also: potency is read from the fitted curve at half-maximal effect; % is scaled to controls: 0 for no effect and ±100 for the full control effect; nearly all actives have a fitted effect of over 55% in size
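Chicken DT40 Tdp1-/- cells complemented with human TDP1, 400 cells/well, exposed to compounds plus 20 nM camptothecin for at least 48 h at 37 C; viability read as ATP content by CellTiter-Glo luminescence.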
HepG2 tox = counter-screen for TGF-b inhibitors: cytotoxicity in HepG2 cells; hit rate 0.76% among 410,000; AID 588856; Potency, µM (doses to about 46.1 µM), for the others: top-dose activity change, negative = cytotoxicity, usual class: cytotoxic; HepG2 CAGA-GFP viability, ATP luminescence, 18 h; also: potency is read from the fitted curve at half-maximal effect
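CellTiter-Glo luminescence gave cytotoxicity after 18 hours at 37 degrees C. The cells were HepG2 CAGA-GFP in 1% FBS DMEM, stimulated with 500 pg/mL TGF-beta after compound addition. %Activity was normalised to no-cell wells (complete cell-killing) and DMSO (no toxicity), and curves were fitted and classified.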
TGFb SMAD3 inh = inhibitors of TGF-b signaling. HepG2 CAGA-GFP TGF-b/SMAD3 reporter, GFP fluorescence, 18 h; TGF-beta stimulated, 500 pg/mL final. Potency, µM (titrated, usually from 46.1 µM), inactives show top-dose activity, negative = inhibition, actives largely listed as inhibitors. hit rate 1.2% among 410,000; also: potency is read from the fitted curve at half-maximal effect; % is scaled to controls: 0 for no effect and ±100 for the full control effect; nearly all actives have a fitted effect of over 65% in size
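HEPG2 CAGA-GFP reporter cells (1000/well, DMEM with 1% FBS) received compounds, then recombinant TGF-beta at 500 pg/mL final for 18 hours at 37 degrees C. Per-cell GFP summed per well was normalised to unstimulated and stimulated DMSO controls before curve fitting.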
TDP1 block = blocks human tyrosyl-DNA phosphodiesterase 1. Q9NUW8. recombinant TDP1, AlphaScreen DNA substrate cleavage. Potency, µM (series often up to 130 µM), for the others: at the top dose activity change, negative = inhibition, hits mostly inhibitors. hit rate 0.28% among 350,000. AID 485290; also: potency is read from the fitted curve at half-maximal effect; % is scaled to controls: 0 for no effect and ±100 for the full control effect; nearly all actives have a fitted effect of over 40% in size
Target sequence (Q9NUW8 whole entry, looked up): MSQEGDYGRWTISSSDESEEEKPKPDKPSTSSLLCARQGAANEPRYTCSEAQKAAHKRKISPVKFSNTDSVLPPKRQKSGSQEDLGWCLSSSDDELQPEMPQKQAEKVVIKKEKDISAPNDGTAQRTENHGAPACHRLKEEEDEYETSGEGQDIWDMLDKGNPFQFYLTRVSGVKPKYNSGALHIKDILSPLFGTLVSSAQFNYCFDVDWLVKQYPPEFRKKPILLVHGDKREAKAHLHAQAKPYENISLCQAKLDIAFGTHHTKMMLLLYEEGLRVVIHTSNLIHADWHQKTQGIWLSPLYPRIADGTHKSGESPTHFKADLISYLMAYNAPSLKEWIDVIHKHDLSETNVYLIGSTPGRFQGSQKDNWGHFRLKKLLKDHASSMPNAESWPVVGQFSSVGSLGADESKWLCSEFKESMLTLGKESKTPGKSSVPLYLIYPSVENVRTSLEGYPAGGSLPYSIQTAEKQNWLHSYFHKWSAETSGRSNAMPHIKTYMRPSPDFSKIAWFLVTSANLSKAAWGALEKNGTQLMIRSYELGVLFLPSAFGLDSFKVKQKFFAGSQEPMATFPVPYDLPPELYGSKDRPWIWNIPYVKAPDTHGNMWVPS
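Signal: AlphaScreen proximity between streptavidin donor and anti-FITC acceptor beads on intact substrate. Reaction: Tdp1 1 nM, substrate 15 nM final, 5 min RT after 15 min compound preincubation.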
IL-1B inflam inh = blocks inflammasome-driven IL-1 beta release; THP-1 LPS/ATP IL-1B secretion, AlphaLISA, 16 h; active compounds read low; activity change, % at 57.5 µM; hit rate 4.7% among 360,000; AID 743279; in the data active = activity change below about -50%; inconclusive = mostly about -30% to -49%; also: % is scaled to controls: 0 for no effect and ±100 for the full control effect
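Secreted IL-1B measured by AlphaLISA bead assay after 16 h compound exposure of THP-1 cells; compounds (final up to 57.5 uM) added 1 h before LPS (250 ng/mL) and ATP (1.25 mM) stimulation; lower signal means less secretion.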
Active calls of the source: *; ? = inconclusive; . = no result shown; [ ] = dose if it differs, or a comment. This is a sample that favours compounds with a hit; in the whole collection about 18% have one here. Unless noted, calls follow the shape of the dose curve; as a rule, active = well fitted curve in the direction sought with a large enough effect; inconclusive = small, poorly fitted or top-dose-only effect, or another doubt; inactive = no such curve, though single readings can be large; an effect the other way counts as inactive or inconclusive.

SMILES	DT40 TDP1 no CPT	DT40 TDP1 CPT	HepG2 tox	TGFb SMAD3 inh	TDP1 block	IL-1B inflam inh
CCN(CC)CCNC(=O)c1ccc2c(c1)sc1nc(-c3ccc(F)cc3)cn12	3.3µM*	5.8µM*	16µM*	11µM*	5%	.
O=C(NCCCc1cnc[nH]1)NCCCN(Cc1ccc(Cl)cc1)c1ccc(Br)cn1	4µM*	2.2µM*	-58%	?	.	.
COc1cccc(C(=O)CSc2nnc(COc3cccc4cccnc34)o2)c1	4.1µM*	3.7µM*	-11%	?	10%	-7
O=C(Nc1cccc2ccccc12)c1csc(COCCO)n1	-45%	-58%	-2%	8%	.	-3
CCn1c(C(=O)N2CCC(C(=O)NCCc3ccc(C)cc3)CC2)cc2sccc21	21µM*	16µM*	-33%	?	1%	.
CC(C)(C)OC(=O)N1CCC(c2c(C(=O)NC3CC3)cnn2-c2ccc(Cl)cc2)CC1	-16%	?	-6%	0%	2%	16
CN(Cc1ccon1)C(=O)C1CCC(=O)N(Cc2ccc(Cl)cc2)C1 (centres undefined)	3%	1%	12%	-10%	5%	5
COc1ccc(-n2nc(C(=O)NCC(=O)NCCC3=CCCCC3)c3ccccc3c2=O)cc1OC	18µM*	-22%	-8%	-7%	-8%	-19
Cc1cccc(S(=O)(=O)NC2CCN(C#N)C2)c1 (centres undefined)	.	.	.	.	0%	.
Cc1cc(CNC(=O)COc2ccc(F)cc2Cl)cc(C)c1O	-30%	-22%	3%	-7%	6%	-88*
Cc1cc(=O)oc2c(C)c(OCC(=O)NC3CCN(Cc4ccccc4)CC3)ccc12	?	?	-20%	-19%	2%	?
Cc1cc(-n2c(C)cc(C(=O)COc3ccc4ccc(=O)oc4c3)c2C)no1	?	?	2%	8%	-1%	-8
COC(=O)N1c2ccccc2CCc2ccccc21	16µM*	21µM*	-3%	?	.	4
Oc1cccc2ccc(/C=C/c3c(F)cccc3Cl)nc12	?	?	-10%	?	-8%	17
COc1ccc(-c2ccc([C@H]3[C@H]4C=CC[C@@H](C)[C@@H]4C(=O)N3Cc3ccccc3)c(F)c2)cc1C	15µM*	15µM*	-8%	-5%	-2%	11
O=C(N/N=C(\c1ccccc1)c1ccccn1)c1cccc([N+](=O)[O-])c1	1µM*	1.2µM*	-1%	?	10%	24
CN(C(=O)c1ccc2c(=O)n3c(nc2c1)CCCCC3)c1cccc(Cl)c1	23µM*	23µM*	-15%	1%	0%	-7
CC(c1ccccc1)n1c(-c2ccccc2)n[nH]c1=S (centres undefined)	-30%	-17%	-4%	12%	.	.
CS(=O)(=O)Nc1cccc(-c2ccc3ncnc(NC4CC4)c3c2)c1	6.5µM*	8.2µM*	.	.	.	.
Cc1cccc(C(=O)OCc2cc(=O)n3ccsc3n2)c1	5%	1%	-1%	-7%	3%	.
CCN1CCN(S(=O)(=O)c2ccc(Cl)c(C(=O)N(C)Cc3cccc(OC)c3)c2)CC1	-19%	-21%	-18%	-12%	.	?
